Assay outcomes deposited in PubChem BioAssay by National Center for Advancing Translational Sciences (NCATS).
12-LOX inh: Primary qHTS assay for inhibitors of human arachidonate 12S-lipoxygenase (ALOX12): Round 2 | 580,000 compounds, 1.1% hits | Potency, µM (highest dose often 108 µM), for inactives: at the highest dose activity change, negative = inhibition, most hits filed as inhibitors | purified 12hLO, xylenol orange hydroperoxide absorbance | AID 1671190, 2021; note: % is set by controls: 0 for no effect and ±100 for the full control effect
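Hydroperoxide product was detected by ferrous iron/xylenol orange as the 573 to 405 nm absorbance ratio. Arachidonic acid at 40 uM (final) was turned over for 30 min at room temperature by 150 nM human 12hLO, pH 7.0 Hepes buffer, after 15 min compound preincubation.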
VDR inhibitor: Inhibitors of the vitamin D receptor (VDR): qHTS | Vitamin D3 receptor (Homo sapiens), P11473 | VDR-SRC2-3 peptide fluorescence polarization, 2 h | Potency, µM, inactives show max response, negative = inhibition, hits mostly inhibitors | 400,000 compounds, 0.93% hits | AID 504847, 2011; note: % is set by controls: 0 for no effect and ±100 for the full control effect
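FP read-out; VDR + SRC2-3 coactivator peptide; 23 nl compound by pintool; 2 h RT incubation; reagents held at 4 deg C, protected from light.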
Sfp inh: qHTS Assay for Inhibitors of Bacillus subtilis Sfp phosphopantetheinyl transferase (PPTase); 4'-phosphopantetheinyl transferase ffp (Bacillus subtilis), Q9F4F7; Biochemical Sfp PPTase activity, qHTS; Potency, µM, inactives show largest response in the series, negative = inhibition, actives largely listed as inhibitors; 310,000 compounds, 3.5% hits; AID 1490, 2009;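 note: the enzyme is Sfp with the accession as filed and its product quenches rhodamine fluorescence; 0% = enzyme reaction without inhibitor and -100% = no enzyme wells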
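Compounds were incubated with enzyme (final 15 nM) for 15 min at room temperature before substrate addition started the reaction. Fluorescence at 525 nm excitation, 598 nm emission was recorded immediately and after 30 minutes.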
G9a block: qHTS Assay for Inhibitors of Histone Lysine Methyltransferase G9a | Histone-lysine N-methyltransferase EHMT2 (Homo sapiens), Q96KQ7 | G9a H3K9 monomethylation, AlphaScreen, 2 h | Potency, µM (top dose mostly 102 µM), inactives show top-dose activity, negative = inhibition, hits mostly inhibitors | 350,000 compounds, 8.8% hits; note: % is set by controls: 0 for no effect and ±100 for the full control effect; nearly all actives have a fitted effect of over 75% in size
Target sequence (Q96KQ7 913-1193 limits assumed): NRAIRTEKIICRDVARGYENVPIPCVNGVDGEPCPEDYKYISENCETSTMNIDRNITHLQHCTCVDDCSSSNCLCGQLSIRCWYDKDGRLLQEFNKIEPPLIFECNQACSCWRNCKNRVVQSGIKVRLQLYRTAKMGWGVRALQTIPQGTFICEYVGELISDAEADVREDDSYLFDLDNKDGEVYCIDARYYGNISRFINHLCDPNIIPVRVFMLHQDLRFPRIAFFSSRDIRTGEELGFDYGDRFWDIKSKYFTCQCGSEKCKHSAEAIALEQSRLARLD
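Readings reflect AlphaScreen signal from monomethyl-H3K9 antibody detection. HMT at 20 nM; substrate b-H3K9 500 nM; cofactor SAM 20 uM; 2 h RT reaction; compounds tested as titrations in qHTS with 15 min preincubation.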
GRP78 ERSR act: qHTS for Inducers of the Endoplasmic Reticulum Stress Response (ERSR) in Human Glioma: qHTS; AID 602332, 2012; 420,000 compounds, 0.02% hits; Potency, µM, for inactives: at the top dose activation, actives largely listed as activators; U87-MG GRP78 promoter luciferase reporter, 16 h; note: series mostly up to about 76 µM; % of control where 0% means no effect; nearly all actives have a fitted effect of over 35% in size
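ERSR induction read as luciferase luminescence (Bright-Glo, 10 min at room temperature) in stably transfected human U87-MG glioma cells exposed to compounds for 16 h, using GRP78 as sensor.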
Starred values were filed as active, the others as inactive; [ ] = remark or other dose. Only a selection was taken, and hits are over-represented in it overall. Calls come from the whole dose curve; as a rule, active = well fitted curve in the direction sought with a large enough effect; inconclusive = small, poorly fitted or top-dose-only effect, or another doubt; inactive = no such curve, though single readings can be large; an effect the other way counts as inactive or inconclusive. Potency is the fitted concentration of half-maximal effect.

Results for Cc1ccc(/C=C/C(=O)Oc2ccc(C#N)cc2)o1 ?
Sfp inh: 14%; G9a block: inconclusive

What do the screens show for `COc1cccc(N2C(=O)c3ccccc3NC2c2cn(C)c(=O)n(C)c2=O)c1` (configuration not stated)?
12-LOX inh: 11%

Results for COc1cc2ncnc(NCc3ccc4c(c3)OCO4)c2cc1OC ?
12-LOX inh: 6%; VDR inhibitor: 8%; Sfp inh: 2%; G9a block: 11%[12.7 µM]; GRP78 ERSR act: -3%

What do the screens show for `Cc1cc(=O)[nH]c(=S)n1-c1ccccc1`?
12-LOX inh: inconclusive; VDR inhibitor: -3%; Sfp inh: -20%; G9a block: inconclusive; GRP78 ERSR act: -3%

What do the screens show for `C=CCN(CC=C)Cc1cc(=O)oc2ccc3ccccc3c12`?
12-LOX inh: inconclusive; GRP78 ERSR act: -7%

How did c1ccc(Cc2ccc(OCCCNC3CCCC3)cc2)cc1 do in these assays?
Sfp inh: inconclusive; G9a block: 13µM*

What do the screens show for `COC(=O)c1cc(NC(=O)C(C)N(c2ccc(C)c(C)c2)S(C)(=O)=O)ccc1Cl` (configuration not stated)?
12-LOX inh: -2%

What do the screens show for `COc1ccc(-c2ccc(NC(=O)c3ccco3)cc2)nn1`?
12-LOX inh: -11%; VDR inhibitor: -11%; G9a block: 40µM*; GRP78 ERSR act: -13%

How did CCc1ccc(NC(=O)Nc2cccs2)cc1 do in these assays?
12-LOX inh: 0%; VDR inhibitor: 13%; Sfp inh: 50µM*; G9a block: 10µM*; GRP78 ERSR act: -1%

What do the screens show for `OCCCN(Cc1ccccc1)C1CC1`?
12-LOX inh: -1%

What do the screens show for `O=C(CSc1nc2ccc(Cl)cc2[nH]1)c1ccc2c(c1)OCO2`?
12-LOX inh: 11µM*; VDR inhibitor: -9%; Sfp inh: 79µM*; G9a block: 35µM*; GRP78 ERSR act: 5%

Results for CC1(C)Cc2c(cnn2-c2ccc(F)cc2)C(NC(=O)CN2CCCCC2=O)C1 (configuration not stated) ?
12-LOX inh: 0%; VDR inhibitor: 8%; Sfp inh: 6%; G9a block: 40µM*; GRP78 ERSR act: 1%

How did CC1CCCC(NC(=O)NC(=O)COC(=O)C2=NN(c3ccccc3)C(=O)CC2)C1C (configuration not stated) do in these assays?
12-LOX inh: -8%; VDR inhibitor: -9%; G9a block: 10µM*; GRP78 ERSR act: -1%

Results for Cc1nc(C)c(C(=O)Nc2nc3c(C)cccc3s2)o1 ?
12-LOX inh: inconclusive; VDR inhibitor: 5%; Sfp inh: 50µM*; G9a block: 14µM*; GRP78 ERSR act: -9%

How did CC1(C)Cc2c(c(-c3ccco3)nc3sc4c(NCCN5CCOCC5)ncnc4c23)CO1 do in these assays?
12-LOX inh: 22%; VDR inhibitor: 6%; Sfp inh: -4%; G9a block: 18µM*; GRP78 ERSR act: 1%

How did CC(C)[C@H](NC(=O)[C@@H]1Cc2ccccc2CN1)C(=O)NC1CCCCC1 do in these assays?
12-LOX inh: -10%; VDR inhibitor: 8%; Sfp inh: 1%; G9a block: -20%; GRP78 ERSR act: 0%

Results for COCCN1C(=O)c2ccccc2C(C(=O)Nc2cc(C)ccc2OC)C12CCCCC2 (configuration not stated) ?
12-LOX inh: -11%

Results for Cc1ccc(O)c(CN2CC[C@@H](c3ccc(F)cc3)[C@H](O)C2)c1 ?
12-LOX inh: -7%

How did COc1ccc(S(=O)(=O)N2CCC(C(=O)NCCC(=O)Nc3cccc(Cl)c3)CC2)cc1 do in these assays?
12-LOX inh: 0%; VDR inhibitor: 28µM*; Sfp inh: 13%; G9a block: -6%; GRP78 ERSR act: -4%

What do the screens show for `NS(=O)(=O)c1nn2cc(-c3ccccc3)nc2s1`?
12-LOX inh: 0%; VDR inhibitor: -18%; Sfp inh: 6%; GRP78 ERSR act: -5%

How did CCOc1ccc(N2CC(NC(=O)C(CC)CC)CC2=O)cc1 (configuration not stated) do in these assays?
12-LOX inh: -12%

What do the screens show for `CCN(CC)S(=O)(=O)c1ccc(C(=O)NC(=S)N(CCC#N)Cc2cccnc2)cc1`?
12-LOX inh: -20%; VDR inhibitor: 3%; Sfp inh: -23%; G9a block: 13µM*; GRP78 ERSR act: -1%

Results for CCN1C(=O)/C(=C/C=C2/Sc3ccc4ccccc4c3N2CCO)SC1=S ?
12-LOX inh: -20%; VDR inhibitor: 3%; Sfp inh: 50µM*; G9a block: -9%[59 µM]; GRP78 ERSR act: -5%

How did COC(=O)[C@H](CC(C)C)N(Cc1cn(CC2CCCCC2)nn1)S(=O)(=O)c1ccccc1Br do in these assays?
12-LOX inh: 5.6µM*

What do the screens show for `CCc1nc2ccccc2n1CC(=O)OCC(=O)N(CC(C)C)c1c(N)n(Cc2ccccc2)c(=O)[nH]c1=O`?
12-LOX inh: -17%; VDR inhibitor: -7%; G9a block: 56µM*; GRP78 ERSR act: -5%

Results for COCCNc1nnc(Cc2ccc(Cl)cc2)c(=O)[nH]1 ?
12-LOX inh: 0%; VDR inhibitor: 37%; Sfp inh: 21%; G9a block: 11%; GRP78 ERSR act: -4%

What do the screens show for `S=c1[nH]nc(-c2cc(-c3ccccc3)n[nH]2)n1/N=C/c1cccc(Cl)c1`?
12-LOX inh: inconclusive; VDR inhibitor: -11%; Sfp inh: inconclusive; G9a block: 10µM*; GRP78 ERSR act: -1%

How did COc1ccc(NC(=O)N2CCC(c3nc4ccccc4[nH]3)CC2)cc1 do in these assays?
12-LOX inh: -8%; VDR inhibitor: -6%; Sfp inh: 9%; G9a block: 40µM*; GRP78 ERSR act: -5%

How did Cc1ccc(CN2CCCCCCN(C)C(=O)[C@@H]3CCC[C@@H]32)s1 do in these assays?
12-LOX inh: 129%

What do the screens show for `Cc1cc(C)c2c(c1)/C(=N/Nc1ccc(S(N)(=O)=O)cc1[N+](=O)[O-])CCC2`?
12-LOX inh: 58%; VDR inhibitor: -11%; Sfp inh: 6%; G9a block: 40µM*; GRP78 ERSR act: -2%

What do the screens show for `COCC(C)NCc1cccc([N+](=O)[O-])c1` (configuration not stated)?
12-LOX inh: inconclusive; VDR inhibitor: -1%; Sfp inh: -6%; G9a block: 20µM*; GRP78 ERSR act: -2%
